Data from the supplement of paper PMC8728848.
The entries come from a sample that favours the strongest signals as a whole.

Assays:
Test in all cases: glycan array binding signal (z-score within array); higher = stronger binding
Details in all cases: glycan notation: IUPAC condensed, linker removed
[1] = biological target: Fuc(a1-2)Gal(b1-3)GlcNAc(b1-2)Man(a1-3)[Fuc(a1-2)Gal(b1-3)GlcNAc(b1-2)Man(a1-6)]Man(b1-4)GlcNAc(b1-4)GlcNAc
How it was run: (§1)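 The Consortium for Functional Glycomics database supplied 3228 glycan arrays, of which those lacking an available protein sequence were dropped. The binding signal, a within-array Z-score, was averaged across arrays of the same protein sequence and across linkers. Negative scores can be read as non-binding.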

[2] = biological target: Fuc(a1-2)Gal(b1-3)GlcNAc(b1-3)Gal(b1-4)Glc
How it was run: as §1

Fuc(a1-2)Gal(b1-4)GlcNAc = biological target: Fuc(a1-2)Gal(b1-4)GlcNAc
How it was run: as §1

[3] = biological target: Fuc(a1-2)Gal(b1-4)GlcNAc(b1-2)[Fuc(a1-2)Gal(b1-4)GlcNAc(b1-4)]Man(a1-3)[Fuc(a1-2)Gal(b1-4)GlcNAc(b1-2)Man(a1-6)]Man(b1-4)GlcNAc(b1-4)GlcNAc
How it was run: as §1

[4] = biological target: Fuc(a1-2)Gal6S(b1-3)GlcNAc
How it was run: as §1

Fuc(a1-2)[Gal(a1-3)]Gal = biological target: Fuc(a1-2)[Gal(a1-3)]Gal
How it was run: as §1

[5] = biological target: Fuc(a1-2)[Gal(a1-3)]Gal(b1-3)GalNAc
How it was run: as §1

[6] = biological target: Fuc(a1-2)[Gal(a1-3)]Gal(b1-4)GlcNAc(b1-2)Man(a1-3)[Fuc(a1-2)[Gal(a1-3)]Gal(b1-4)GlcNAc(b1-2)Man(a1-6)]Man(b1-4)GlcNAc(b1-4)[Fuc(a1-6)]GlcNAc
How it was run: as §1

[7] = biological target: Fuc(a1-2)[Gal(a1-3)]Gal(b1-4)GlcNAc(b1-6)GalNAc
How it was run: as §1

[8] = biological target: Fuc(a1-2)[Gal(a1-3)]Gal(b1-4)[Fuc(a1-3)]Glc
How it was run: as §1

[9] = biological target: Fuc(a1-2)[Gal(a1-3)]Gal(b1-4)[Fuc(a1-3)]GlcNAc(b1-3)GalNAc
How it was run: as §1

[10] = biological target: Fuc(a1-2)[GalNAc(a1-3)]Gal(b1-3)GlcNAc
How it was run: as §1

[11] = biological target: Fuc(a1-3)[Gal(b1-4)]GlcNAc(b1-2)Man
How it was run: as §1

[12] = biological target: Fuc(a1-3)[Gal(b1-4)]GlcNAc(b1-3)Gal(b1-3)[Fuc(a1-4)]GlcNAc
How it was run: as §1

[13] = biological target: Fuc(a1-3)[Gal(b1-4)]GlcNAc(b1-3)GalNAc
How it was run: as §1

[14] = biological target: Fuc(a1-3)[GalNAc(b1-4)]GlcNAc
How it was run: as §1

[15] = biological target: Gal(a1-3)Gal(b1-3)GlcNAc(b1-3)GalNAc
How it was run: as §1

[16] = biological target: Gal(a1-3)Gal(b1-4)GlcNAc(b1-2)Man(a1-3)[Gal(a1-3)Gal(b1-4)GlcNAc(b1-2)Man(a1-6)]Man(b1-4)GlcNAc(b1-4)GlcNAc
How it was run: as §1

Gal(a1-3)GalNAc = biological target: Gal(a1-3)GalNAc
How it was run: as §1

Gal(a1-4)Gal(b1-4)Glc = biological target: Gal(a1-4)Gal(b1-4)Glc
How it was run: as §1

Gal(b1-2)Gal = biological target: Gal(b1-2)Gal
How it was run: as §1

Gal(b1-3)Gal(b1-4)GlcNAc = biological target: Gal(b1-3)Gal(b1-4)GlcNAc
How it was run: as §1

[17] = biological target: Gal(b1-3)GalNAc(a1-3)[Fuc(a1-2)]Gal(b1-4)Glc
How it was run: as §1

Gal(b1-3)GlcNAc(b1-2)Man = biological target: Gal(b1-3)GlcNAc(b1-2)Man
How it was run: as §1

[18] = biological target: Gal(b1-3)GlcNAc(b1-3)Gal(b1-4)GlcNAc(b1-3)Gal(b1-4)GlcNAc(b1-2)[Gal(b1-3)GlcNAc(b1-3)Gal(b1-4)GlcNAc(b1-3)Gal(b1-4)GlcNAc(b1-6)]Man(a1-6)[Gal(b1-3)GlcNAc(b1-3)Gal(b1-4)GlcNAc(b1-3)Gal(b1-4)GlcNAc(b1-2)Man(a1-3)]Man(b1-4)GlcNAc(b1-4)[Fuc(a1-6)]GlcNAc
How it was run: as §1

[19] = biological target: Gal(b1-3)[Neu5Ac(a2-6)]GlcNAc(b1-6)Gal(b1-4)Glc
How it was run: as §1

Gal(b1-4)GlcNAc(b1-2)Man = biological target: Gal(b1-4)GlcNAc(b1-2)Man
How it was run: as §1

[20] = biological target: Gal(b1-4)GlcNAc(b1-2)[Gal(b1-4)GlcNAc(b1-4)]Man(a1-3)[GlcNAc(b1-4)][Gal(b1-4)GlcNAc(b1-2)Man(a1-6)]Man(b1-4)GlcNAc(b1-4)GlcNAc
How it was run: as §1

[21] = biological target: Gal(b1-4)GlcNAc(b1-3)Gal(b1-4)GlcNAc(b1-2)[Gal(b1-4)GlcNAc(b1-3)Gal(b1-4)GlcNAc(b1-6)]Man(a1-6)[Gal(b1-4)GlcNAc(b1-3)Gal(b1-4)GlcNAc(b1-2)Man(a1-3)]Man(b1-4)GlcNAc(b1-4)[Fuc(a1-6)]GlcNAc
How it was run: as §1

[22] = biological target: Gal(b1-4)GlcNAc(b1-3)Gal(b1-4)GlcNAc(b1-3)Gal(b1-4)GlcNAc(b1-2)Man(a1-3)[Gal(b1-4)GlcNAc(b1-3)Gal(b1-4)GlcNAc(b1-3)Gal(b1-4)GlcNAc(b1-2)Man(a1-6)]Man(b1-4)GlcNAc(b1-4)GlcNAc
How it was run: as §1

B1: Gal 1 (Mus musculus), P16045 (protein)
chain: MACGLVASNLNLKPGECLKVRGEVASDAKSFVLNLGKDSNNLCLHFNPRFNAHGDANTIVCNTKEDGTWGTEHREPAFPFQPGSITEVCITFDQADLTIKLPDGHEFKFPNRLNMEAINYMAADGDFKIKCVAFE
glycan array binding signal (z-score) [1]: 0.069
glycan array binding signal (z-score) [2]: -0.229
glycan array binding signal (z-score) (Fuc(a1-2)Gal(b1-4)GlcNAc): -0.279
glycan array binding signal (z-score) [3]: 0.547
glycan array binding signal (z-score) [4]: -0.468
glycan array binding signal (z-score) (Fuc(a1-2)[Gal(a1-3)]Gal): -0.365
glycan array binding signal (z-score) [5]: -0.363
glycan array binding signal (z-score) [6]: 0.008
glycan array binding signal (z-score) [7]: -0.106
glycan array binding signal (z-score) [8]: -0.455
glycan array binding signal (z-score) [9]: -0.325
glycan array binding signal (z-score) [10]: -0.394
glycan array binding signal (z-score) [11]: -0.075
glycan array binding signal (z-score) [12]: -0.064
glycan array binding signal (z-score) [13]: -0.264
glycan array binding signal (z-score) [14]: -0.277
glycan array binding signal (z-score) [15]: -0.23
glycan array binding signal (z-score) [16]: 4.96
glycan array binding signal (z-score) (Gal(a1-3)GalNAc): -0.186
glycan array binding signal (z-score) (Gal(a1-4)Gal(b1-4)Glc): -0.376
glycan array binding signal (z-score) (Gal(b1-2)Gal): 0.468
glycan array binding signal (z-score) (Gal(b1-3)Gal(b1-4)GlcNAc): -0.195
glycan array binding signal (z-score) [17]: -0.41
glycan array binding signal (z-score) (Gal(b1-3)GlcNAc(b1-2)Man): -0.113
glycan array binding signal (z-score) [18]: 2.97
glycan array binding signal (z-score) [19]: -0.078
glycan array binding signal (z-score) (Gal(b1-4)GlcNAc(b1-2)Man): -0.253
glycan array binding signal (z-score) [20]: 0.891
glycan array binding signal (z-score) [21]: 3.02
glycan array binding signal (z-score) [22]: 2.85
